Records with an inconclusive call do not appear. A number with no mark means an inactive call. Active and inactive are the calls of the source. The call rests on the fitted dose curve; in most records, active means well fitted inhibition curve with a large enough effect; inconclusive means small, poorly fitted or top-dose-only effect; inactive means flat fitted curve, though single readings scatter.
Potency means the concentration at half of the fitted maximal effect.

Test system in one assay: not listed separately
Description: qHTS profiling for inhibitors of Plasmodium falciparum proliferation (AID 504749). Further: nearly all actives have a fitted effect of over 60% in size.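 On activity, negative = inhibition: 0% = DMSO vehicle and full inhibition = artemisinin control.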 The following applies: P. falciparum in erythrocytes, SYBR Green DNA, 72 h; at 28.7 µM (top of the series); parasite line B. A digest of the protocol: (§1)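 Fluorescence of SYBR Green-bound parasite DNA, read at 485/535 nm, served as the growth measure. Infected erythrocytes were cultured with compound 72 h; artemisinin (0.29 uM) and DMSO wells defined the normalization range.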
As to `CC(C)COC(=O)c1ccc(N)cc1`, the activity, negative = inhibition is -17.5%.
As for `C[C@@H]1C(=O)NC2=Nc3cccc(Cl)c3CN21`, the activity, negative = inhibition was -2.54%.
As for `CCCCCCCCCCCCCCCCCC(=O)OCC(O)CO` (configuration not stated), the activity, negative = inhibition is 11.8%.
As to `CCN(CC)C(=O)/C(C#N)=C/c1cc(O)c(O)c([N+](=O)[O-])c1`, the activity, negative = inhibition is -7.95%.
Same read-out and setting: in the case of `O=C1[C@H]2CCCC[C@H]2C(=O)N1CCCCN1CCN(c2nsc3ccccc23)CC1` it was 7.58%; in that of `Cc1ccc(O)c2ncccc12`, -28.2%.

Staying with this assay, now noted: P. falciparum in erythrocytes, SYBR Green DNA, 72 h; parasite line A.
As to `C=C(CC)C(=O)c1ccc(OCC(=O)O)c(Cl)c1Cl`, the Potency is 12.6 µM (active).
In the case of `CCCCC(CC)CN=C(N)NC(N)=NCCCCCCN=C(N)NC(N)=NCC(CC)CCCC` (configuration not stated), the Potency is 1 µM (active).
Turning to `CC[N+](CC)(CCNC(=O)C(=O)NCC[N+](CC)(CC)Cc1ccccc1Cl)Cc1ccccc1Cl`, the Potency is 1.12 µM (active).
As to `C[C@@H]1CN(CCCn2c3ccccc3c3ccccc32)C[C@H](C)N1`, the Potency is 10 µM (active).
As for `CC(C)N=C(N)/N=C(\N)Nc1ccc(Cl)cc1`, the Potency was 1.12 µM (active).
On the same count and under the same terms, in the case of `CCCCCCCCCCCCCCNCCO` it was 10 µM (active).

The same assay, now with this note: P. falciparum in erythrocytes, SYBR Green DNA, 72 h; parasite line B.
Consider `COc1cccc(CCc2ccccc2OCC(CN(C)C)OC(=O)CCC(=O)O)c1` (configuration not stated), for which the Potency was 6.31 µM (active).
The same measure, in the same setting: then `CC[N+](CC)(CCNC(=O)C(=O)NCC[N+](CC)(CC)Cc1ccccc1Cl)Cc1ccccc1Cl`, with 0.794 µM (active).
As to `CN(C)CC/C=C1\c2ccccc2Sc2ccc(Cl)cc21`, the Potency is 8.91 µM (active).
Regarding `c1ccc(-c2ccc(C(c3ccccc3)n3ccnc3)cc2)cc1` (configuration not stated), the Potency was 11.2 µM (active).
Regarding `CC(C)N=C(N)/N=C(\N)Nc1ccc(Cl)cc1`, the Potency was 1.58 µM (active).
Same read-out and setting: then `CCCCc1nc(Cl)c(CO)n1Cc1ccc(-c2ccccc2-c2nn[nH]n2)cc1`, with 12.6 µM (active).

The test system of the next assay is 3D7. The assay is described as above. To be noted: P. falciparum in erythrocytes, SYBR Green DNA, 72 h; series mostly up to 28.7 µM. The method in brief:
as §1
For `CCCCCCCCCCOCC(O)CN` (configuration not stated), the Potency entry was “inactive”.
The same measure, in the same setting: then `CN1CCC[C@@H]1c1cccnc1`, with “inactive”; and `O=C(Nc1ccc(Oc2ccc(Cl)cc2)c(Cl)c1)c1cc(I)cc(I)c1O`, with “inactive”.
On the same count and under the same terms, then `CC(C)NC[C@@H](O)COc1cccc2ccccc12`, with “inactive”; and `COc1cccc(CCc2ccccc2OCC(CN(C)C)OC(=O)CCC(=O)O)c1` (configuration not stated), with 10 µM (active).
Same read-out and setting: then `CC(C)COC(=O)c1ccc(N)cc1`, with “inactive”; and `CCN(CC)CCNC(=O)COc1ccc(Cl)cc1`, with “inactive”; and `CCCCC(CC)CN=C(N)NC(N)=NCCCCCCN=C(N)NC(N)=NCC(CC)CCCC` (configuration not stated), with 1.58 µM (active).
On to `O=C(CCCN1CCC(O)(c2ccc(Br)cc2)CC1)c1ccc(F)cc1`, for which the Potency is 5.62 µM (active).
For `C[C@@H]1C(=O)NC2=Nc3cccc(Cl)c3CN21`, the Potency entry is “inactive”.
Still for that read-out and setting: in the case of `CNCCC=C1c2ccccc2CCc2ccccc21` it was “inactive”; in that of `CN(C)CC/C=C1\c2ccccc2Sc2ccc(Cl)cc21`, “inactive”; in that of `CN(C)C(=S)SC(=S)N(C)C`, 11.2 µM (active).
Turning to `CCCCc1nc(Cl)c(CO)n1Cc1ccc(-c2ccccc2-c2nn[nH]n2)cc1`, the Potency is 5.62 µM (active).
With `COc1ccc(C2C(=O)c3ccccc3C2=O)cc1`, the Potency entry is “inactive”.
`Oc1ccc(O)cc1`: the Potency was 8.91 µM (active).
Same read-out and setting: in the case of `CC(=O)OCC(=O)[C@@]1(OC(C)=O)[C@@H](C)C[C@H]2[C@@H]3C[C@H](F)C4=CC(=O)C=C[C@]4(C)[C@@]3(F)[C@@H](O)C[C@@]21C` it was “inactive”; in that of `CO/N=C1\CN(c2nc3c(cc2F)c(=O)c(C(=O)O)cn3C2CC2)CC1CN` (configuration not stated), 10 µM (active).

For a further assay, the system named is 7G8. The description is as above. To be noted: P. falciparum in erythrocytes, SYBR Green DNA, 72 h; series mostly up to 28.7 µM. A digest of the protocol: as §1
As for `C=C(CC)C(=O)c1ccc(OCC(=O)O)c(Cl)c1Cl`, the Potency is 14.1 µM (active).
On the same count and under the same terms, then `CCCCCCCCCCOCC(O)CN` (configuration not stated), with 12.6 µM (active); and `CN1CCC[C@@H]1c1cccnc1`, with “inactive”; and `CC(C)NC[C@@H](O)COc1cccc2ccccc12`, with 5.62 µM (active).
On the same count and under the same terms, in the case of `COc1cccc(CCc2ccccc2OCC(CN(C)C)OC(=O)CCC(=O)O)c1` (configuration not stated) it was 0.631 µM (active); in that of `CCOc1ccc(Cc2nccc3cc(OCC)c(OCC)cc23)cc1OCC`, “inactive”.
Still for that read-out and setting: then `CC(C)COC(=O)c1ccc(N)cc1`, with “inactive”; and `CCOC(=O)/C=C(C)/C=C/C=C(C)/C=C/c1c(C)cc(OC)c(C)c1C`, with 12.6 µM (active).
With `CCCCC(CC)CN=C(N)NC(N)=NCCCCCCN=C(N)NC(N)=NCC(CC)CCCC` (configuration not stated), the Potency is 0.316 µM (active).
With `CCCOC(C(=O)OC1CCN(C)CC1)(c1ccccc1)c1ccccc1`, the Potency was 11.2 µM (active).
`O=C(CCCN1CCC(O)(c2ccc(Br)cc2)CC1)c1ccc(F)cc1`: the Potency is 2.82 µM (active).
Take `C[C@@H]1C(=O)NC2=Nc3cccc(Cl)c3CN21`: the Potency entry is “inactive”.
Take `CNCCC=C1c2ccccc2CCc2ccccc21`: the Potency was 11.2 µM (active).
Take `CC[N+](CC)(CCNC(=O)C(=O)NCC[N+](CC)(CC)Cc1ccccc1Cl)Cc1ccccc1Cl`: the Potency is 7.94 µM (active).
Take `CN(C)CC/C=C1\c2ccccc2Sc2ccc(Cl)cc21`: the Potency was 12.6 µM (active).
On to `c1ccc(-c2ccc(C(c3ccccc3)n3ccnc3)cc2)cc1` (configuration not stated), for which the Potency was 2 µM (active).
On to `CN(C)C(=S)SC(=S)N(C)C`, for which the Potency is 6.31 µM (active).
Still for that read-out and setting: in the case of `C[C@@H]1CN(CCCn2c3ccccc3c3ccccc32)C[C@H](C)N1` it was 4.47 µM (active).
Still for that read-out and setting: in the case of `CCCCCCCCCCCCCCCCCC(=O)OCC(O)CO` (configuration not stated) it was “inactive”; in that of `NC(CS)C(=O)O` (configuration not stated), 1.78 µM (active).
Regarding `O=C1OCCN1/N=C/c1ccc([N+](=O)[O-])o1`, the Potency is 10 µM (active).
Turning to `CCN(CC)C(=O)/C(C#N)=C/c1cc(O)c(O)c([N+](=O)[O-])c1`, the Potency was 14.1 µM (active).
On the same count and under the same terms, in the case of `CCCCc1nc(Cl)c(CO)n1Cc1ccc(-c2ccccc2-c2nn[nH]n2)cc1` it was 6.31 µM (active); in that of `CCCCCCCCCCCCCCNCCO`, 10 µM (active).
Take `COc1ccc(C2C(=O)c3ccccc3C2=O)cc1`: the Potency entry is “inactive”.
On the same count and under the same terms, in the case of `Cc1cccc(C)c1NC(=O)CN1CCN(CCCC(c2ccc(F)cc2)c2ccc(F)cc2)CC1` it was 4.47 µM (active); in that of `CC(=O)OCC(=O)[C@@]1(OC(C)=O)[C@@H](C)C[C@H]2[C@@H]3C[C@H](F)C4=CC(=O)C=C[C@]4(C)[C@@]3(F)[C@@H](O)C[C@@]21C`, 8.91 µM (active).
`CO/N=C1\CN(c2nc3c(cc2F)c(=O)c(C(=O)O)cn3C2CC2)CC1CN` (configuration not stated): the Potency was 7.94 µM (active).
On the same count and under the same terms, in the case of `Cc1ccc(O)c2ncccc12` it was “inactive”.
Still for that read-out and setting: then `CCN(CC)CCOc1ccc(C(O)(Cc2ccc(Cl)cc2)c2ccc(C)cc2)cc1` (configuration not stated), with 5.01 µM (active); and `CN1CCN(CCCN2c3ccccc3Sc3ccc(S(=O)(=O)N(C)C)cc32)CC1`, with 0.891 µM (active).

The values above are taken from PubChem BioAssay (NCATS).
